The whole screen tested about 44,000 compounds, of which about 30 (0.07%) were called active. About 1% were inconclusive and are not listed. The list comes from a sample in which actives are over-represented; it also holds similar structures and randomly drawn compounds. Values without a mark were called inactive. Cut-off read from the data, not from the text of the source: active = inhibition above about 54% (passing the limit was not always enough); inconclusive = no clear call, values can overlap the other calls.
Target: Histone-lysine N-methyltransferase NSD2 (Homo sapiens) (UniProt O96028)
Assay: inhibitors of human NSD2, primary screen, biochemical, plate reader, single point (AID 624260);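 note: inhibitors reduce the monomethyl H3K36 fluorescence signal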
Conditions: NSD2-SET H3K36me1 DELFIA fluorescence, at 12.5 µM, stronger effect = higher value

Sequence of Histone-lysine N-methyltransferase NSD2 (Homo sapiens) (O96028 whole entry, looked up): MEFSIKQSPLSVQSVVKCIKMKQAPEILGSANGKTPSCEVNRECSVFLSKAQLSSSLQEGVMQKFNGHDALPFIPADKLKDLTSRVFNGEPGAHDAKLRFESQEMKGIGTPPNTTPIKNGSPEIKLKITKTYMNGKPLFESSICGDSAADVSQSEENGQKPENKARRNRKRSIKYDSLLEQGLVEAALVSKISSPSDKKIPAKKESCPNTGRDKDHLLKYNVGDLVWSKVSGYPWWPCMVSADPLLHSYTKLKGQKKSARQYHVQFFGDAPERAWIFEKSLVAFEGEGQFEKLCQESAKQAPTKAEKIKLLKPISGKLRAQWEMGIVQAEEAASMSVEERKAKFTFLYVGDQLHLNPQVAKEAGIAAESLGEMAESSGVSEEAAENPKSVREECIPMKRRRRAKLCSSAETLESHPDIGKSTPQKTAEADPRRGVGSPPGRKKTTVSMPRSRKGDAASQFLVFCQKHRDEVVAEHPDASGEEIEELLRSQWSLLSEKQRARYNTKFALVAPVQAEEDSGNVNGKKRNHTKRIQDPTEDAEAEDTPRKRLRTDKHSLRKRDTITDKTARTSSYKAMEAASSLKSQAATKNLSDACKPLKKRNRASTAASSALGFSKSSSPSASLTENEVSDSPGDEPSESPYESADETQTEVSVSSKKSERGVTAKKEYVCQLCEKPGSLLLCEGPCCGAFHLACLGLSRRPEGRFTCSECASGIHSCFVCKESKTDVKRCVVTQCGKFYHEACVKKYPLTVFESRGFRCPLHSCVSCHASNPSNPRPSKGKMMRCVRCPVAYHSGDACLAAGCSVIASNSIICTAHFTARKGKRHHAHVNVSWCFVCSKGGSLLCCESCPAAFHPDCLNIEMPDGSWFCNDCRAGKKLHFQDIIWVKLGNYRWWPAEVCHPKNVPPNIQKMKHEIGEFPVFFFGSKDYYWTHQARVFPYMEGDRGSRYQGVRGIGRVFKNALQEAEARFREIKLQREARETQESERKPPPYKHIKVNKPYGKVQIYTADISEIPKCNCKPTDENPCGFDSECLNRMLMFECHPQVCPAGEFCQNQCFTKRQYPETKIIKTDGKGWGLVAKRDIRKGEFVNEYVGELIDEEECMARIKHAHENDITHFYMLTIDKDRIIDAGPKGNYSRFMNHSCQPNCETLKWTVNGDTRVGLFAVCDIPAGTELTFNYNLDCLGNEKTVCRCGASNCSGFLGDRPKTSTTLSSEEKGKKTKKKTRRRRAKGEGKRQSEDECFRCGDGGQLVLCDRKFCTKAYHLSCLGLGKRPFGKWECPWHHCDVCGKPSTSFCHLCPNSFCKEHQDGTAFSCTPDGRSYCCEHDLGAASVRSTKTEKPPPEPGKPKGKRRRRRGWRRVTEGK

Structure (SMILES)	inhibition
C/C=C/c1ccc2c(c1)O[C@@H](CN(C)C(=O)c1ccncc1)[C@@H](C)CN([C@H](C)CO)S2(=O)=O	0.685%
CN1CCN(C(=O)C[C@H]2C[C@H]3c4cc(NC(=O)C5CCC5)ccc4O[C@H]3[C@H](CO)O2)CC1	5.87%
CCCC#Cc1cnc2c(c1)C(=O)N([C@H](C)CO)C[C@@H](C)[C@@H](CN(C)C(=O)C1CCOCC1)O2	11.1%
CCCC#Cc1ccc2c(c1)O[C@H](CN(C)C(=O)c1ccncc1)[C@H](C)CN([C@H](C)CO)S2(=O)=O	5.45%
C[C@@H](O)C#Cc1ccc2c(c1)O[C@@H](CN(C)Cc1cccnc1)[C@@H](C)CN([C@@H](C)CO)S2(=O)=O	3.08%
C[C@H](NC(=O)C[C@@H]1CC[C@H](NC(=O)CN2CCOCC2)[C@H](CO)O1)c1ccccc1	-3.53%
CC(C)CC#Cc1cnc2c(c1)C(=O)N([C@@H](C)CO)C[C@H](C)[C@@H](CN(C)S(=O)(=O)c1cn(C)cn1)O2	2.14%
O=C(C[C@H]1CC[C@H](NC(=O)Nc2ccc(C(F)(F)F)cc2)[C@H](CO)O1)NCCN1CCCC1	-1.99%
C[C@@H]1CN([C@H](C)CO)C(=O)c2cc(NS(=O)(=O)c3ccccc3)ccc2O[C@@H](C)CCCCO[C@H]1CN(C)S(=O)(=O)c1ccc(Cl)cc1	-1.56%
CCCNC(=O)N(C)C[C@H]1Oc2ncc(C#CC(C)C)cc2C(=O)N([C@@H](C)CO)C[C@@H]1C	-3.03%
CC(=O)N(C)C[C@@H]1Oc2cc(-c3cccc(F)c3)ccc2S(=O)(=O)N([C@H](C)CO)C[C@H]1C	-1.69%
C[C@@H]1CN([C@@H](C)CO)S(=O)(=O)c2ccc(Br)cc2O[C@@H]1CN(C)C(=O)CN(C)C	16.9%
COc1ccc(NC(=O)N(C)C[C@@H]2OCc3ccccc3-c3c(n(C)c4ccccc34)C(=O)N([C@H](C)CO)C[C@H]2C)cc1	-10.2%
C[C@@H]1CN([C@H](C)CO)S(=O)(=O)c2ccc(/C=C/c3ccccc3)cc2O[C@@H]1CN(C)C(=O)Nc1ccc(F)cc1	-10.2%
C[C@H](CO)N1C[C@H](C)[C@@H](CN(C)S(=O)(=O)c2ccccc2)Oc2ncc(-c3ccncc3)cc2C1=O	4.23%
Cc1noc(C)c1S(=O)(=O)Nc1ccc2c(c1)C(=O)N([C@H](C)CO)C[C@@H](C)[C@@H](CN(C)S(=O)(=O)c1ccc(Cl)cc1)O2	-1.25%
CC(=O)N(C)C[C@H]1Oc2ncc(C#Cc3ccc(F)cc3)cc2C(=O)N([C@H](C)CO)C[C@@H]1C	3.93%
CN(C)CC(=O)Nc1ccc2c(c1)[C@H]1C[C@@H](CC(=O)NCc3ccc(-c4ccccc4)cc3)O[C@H](CO)[C@H]1O2	3.66%
C[C@H](CO)N1C[C@H](C)[C@H](CN(C)Cc2cccnc2)Oc2ncc(C3=CCCC3)cc2C1=O	1.28%
C[C@H](CO)N1C[C@H](C)[C@@H](CN(C)Cc2ccc(C(F)(F)F)cc2)Oc2ccc(NC(=O)Cn3cnnn3)cc2CC1=O	-8%

Structure (SMILES)	inhibition
COc1ccccc1S(=O)(=O)N(C)C[C@H]1Oc2cc(C#CCC3CCCC3)ccc2S(=O)(=O)N([C@@H](C)CO)C[C@H]1C	-4.13%
CCC(=O)N(C)C[C@H]1Oc2cc(C#CCOC)ccc2S(=O)(=O)N([C@H](C)CO)C[C@H]1C	-1.1%
C/C=C/c1ccc2c(c1)O[C@@H](CN(C)C(=O)Cc1ccccc1)[C@H](C)CN([C@@H](C)CO)S2(=O)=O	5.94%
COc1ccc(S(=O)(=O)N[C@@H]2C=C[C@@H](CC(=O)N3CCc4ccccc4C3)O[C@@H]2CO)cc1	3.25%
C/C=C/c1cnc2c(c1)C(=O)N([C@@H](C)CO)C[C@@H](C)[C@H](CN(C)Cc1ccccc1)O2	1.34%
C[C@H]1CN([C@@H](C)CO)C(=O)c2cc(C3=CCCCC3)cnc2O[C@H]1CN(C)Cc1ccncc1	3.39%
C/C=C/c1ccc2c(c1)O[C@H](CN(C)C(=O)CN(C)C)[C@H](C)CN([C@@H](C)CO)S2(=O)=O	1.3%
CN(C)C(=O)C[C@H]1C[C@H]2c3cc(NC(=O)Nc4ccccc4F)ccc3O[C@H]2[C@@H](CO)O1	2.09%
Cc1ccc(S(=O)(=O)Nc2ccc3c(c2)C(=O)N([C@H](C)CO)C[C@@H](C)[C@@H](CN(C)C)OCCCC[C@@H](C)O3)cc1	-3.71%
C[C@H](CO)N1C[C@H](C)[C@@H](CN(C)S(=O)(=O)c2ccc(Cl)cc2)Oc2ccc(NS(C)(=O)=O)cc2CC1=O	1.76%
C[C@@H]1CN([C@@H](C)CO)S(=O)(=O)c2ccc(Br)cc2O[C@@H]1CN(C)C(=O)C1CCCCC1	-6.34%
CCC(=O)N(C)C[C@@H]1Oc2cc(C#CCOC)ccc2S(=O)(=O)N([C@@H](C)CO)C[C@@H]1C	4.65%
C[C@@H]1CN([C@H](C)CO)C(=O)c2cc(-c3ccc(F)cc3)cnc2O[C@@H]1CN(C)C(=O)C1CCC1	8.32%
C[C@@H]1CN([C@H](C)CO)S(=O)(=O)c2ccc(C#CCN(C)C)cc2O[C@H]1CN(C)C(=O)CC1CC1	2.71%
Cc1ccc(-c2ccc3c(c2)O[C@H](CN(C)C(=O)Nc2ccc(C(F)(F)F)cc2)[C@@H](C)CN([C@H](C)CO)S3(=O)=O)cc1	-7.32%
COc1ccc(S(=O)(=O)N(C)C[C@H]2OCCCC[C@H](C)Oc3ccc(NC(=O)Nc4ccc(F)cc4)cc3C(=O)N([C@@H](C)CO)C[C@H]2C)cc1	-1.05%
CC(C)NC(=O)N(C)C[C@H]1Oc2ncc(C#CC3(O)CCCC3)cc2C(=O)N([C@H](C)CO)C[C@@H]1C	-3.09%
CCC(=O)N(C)C[C@@H]1Oc2ncc(C#CCc3ccccc3)cc2C(=O)N([C@H](C)CO)C[C@H]1C	-13.4%
C[C@H](CO)N1C[C@H](C)[C@H](CN(C)CC2CCCC2)Oc2ncc(Br)cc2C1=O	0.26%
C[C@@H]1CN([C@H](C)CO)C(=O)c2cc(C#Cc3ccncc3)cnc2O[C@H]1CN(C)Cc1ccncc1	6.93%

Structure (SMILES)	inhibition
C[C@@H](NC(=O)C[C@H]1C[C@@H]2c3cc(NC(=O)C4CCC4)ccc3O[C@@H]2[C@@H](CO)O1)c1ccccc1	-3.13%
C[C@H](CO)N1C[C@H](C)[C@@H](CN(C)S(=O)(=O)c2ccc(F)cc2)Oc2ccc(NC(=O)CCCCCC(=O)Nc3ccccc3N)cc2CC1=O	-1.08%
Cc1noc(C)c1S(=O)(=O)Nc1ccc2c(c1)CC(=O)N([C@@H](C)CO)C[C@@H](C)[C@H](CN(C)S(=O)(=O)c1cccs1)O2	-2.26%
COc1cccc(CNC(=O)C[C@H]2CC[C@@H](NC(=O)C3CCC3)[C@@H](CO)O2)c1	2.46%
O=C(C[C@H]1C=C[C@H](NC(=O)CN2CCOCC2)[C@@H](CO)O1)NCc1cccc(F)c1	-94.1%
C[C@H]1CN([C@@H](C)CO)C(=O)c2cccc(NC(=O)Nc3ccc(C(F)(F)F)cc3)c2O[C@H]1CN(C)CC1CCCCC1	1.34%
C[C@@H]1CN([C@H](C)CO)S(=O)(=O)c2ccc(C#C[C@@H](C)O)cc2O[C@H]1CN(C)C(=O)C1CCCCC1	-2.77%
CC(=O)N(C)C[C@@H]1Oc2ncc(-c3ccccc3F)cc2C(=O)N([C@H](C)CO)C[C@@H]1C	-4.17%
C[C@@H]1CN([C@@H](C)CO)S(=O)(=O)c2ccc(C#C[C@@H](C)O)cc2O[C@@H]1CN(C)CC1CC1	4.62%
C[C@H](CO)N1C[C@H](C)[C@@H](CN(C)C(=O)C2CCCCC2)Oc2cc(C3=CCCC3)ccc2S1(=O)=O	-2.1%
C[C@H](CO)N1C[C@H](C)[C@H](CN(C)C(=O)Cc2ccccn2)Oc2ncc(-c3cncnc3)cc2C1=O	-7.65%
C[C@@H]1CN([C@@H](C)CO)C(=O)Cc2cc(NC(=O)C3CC3)ccc2O[C@H]1CN(C)C(=O)NC1CCCCC1	4.29%
COc1ccc(S(=O)(=O)Nc2ccc3c(c2)C(=O)N([C@@H](C)CO)C[C@H](C)[C@H](CN(C)Cc2ccc4c(c2)OCO4)OCCCC[C@H](C)O3)cc1	2.05%
C[C@@H]1CN([C@H](C)CO)C(=O)c2cc(C#CCN(C)C)cnc2O[C@@H]1CN(C)C(=O)Cc1cccnc1	-1.47%
C[C@H]1CN([C@@H](C)CO)S(=O)(=O)c2ccc(-c3cccc(C#N)c3)cc2O[C@H]1CN(C)CC1CC1	18.1%
C[C@@H]1CN([C@@H](C)CO)C(=O)Cc2cc(NS(=O)(=O)c3ccc(Cl)cc3)ccc2O[C@H]1CN(C)Cc1ccc(C(F)(F)F)cc1	-12.4%
Cc1ccc(-c2cnc3c(c2)C(=O)N([C@H](C)CO)C[C@@H](C)[C@H](CN(C)Cc2ccccc2C(=O)O)O3)cc1	12.9%
COCC#Cc1cnc2c(c1)C(=O)N([C@H](C)CO)C[C@H](C)[C@H](CN(C)C(=O)Cc1cccnc1)O2	-0.822%
C[C@H](CO)N1C[C@H](C)[C@H](CN(C)C(=O)Nc2ccc3c(c2)OCO3)Oc2cc(C#Cc3ccncc3)ccc2S1(=O)=O	2.61%

Reference: PubChem BioAssay AID624260 (Broad Institute, 2012)
